# Assay results: PubChem BioAssay (NCI)
# The panel holds about 83,000 compounds, 20% with a hit somewhere; the sample as a whole holds those more often.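 96-well plates, one dose, 48 hours. Percent growth reported; active if below 10.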 Active and inactive are the calls of the source.
# Tested on: HCT-15 colon
# Assay: NCI-60 one-dose screen, 48 h (100 = growth as untreated, 0 = no growth, -100 = all killed)
# Conditions: 10 µM unless noted
row,Compound,growth
1,CC(C)(C)c1cc(-c2nc3ccc(N4CCN(S(C)(=O)=O)CC4)cc3[nH]2)cc(C(C)(C)C)c1O,69.2% (inactive)
2,CCCCN1C(=O)/C(=c2\sc3n(c2=O)C2C(NN=3)N(CC)C(=O)N2CC)c2ccccc21 (stereo not drawn),8.29% (active)
3,N#Cc1nn(-c2cc(=O)[nH]c3ccc(Cl)cc23)c(N)c1C#N,108% (inactive)
4,Cc1ccc(-n2c(=S)[nH]c3sc4c(c3c2=O)CCC(=O)C4)cc1,25% (inactive)

# Tested on: HT29 colon
# Assay: as above
# Conditions: 10 µM unless noted
row,Compound,growth
1,O=Cc1ccc([N+](=O)[O-])s1,55.4% (inactive)
2,CC(C)(C)n1cc(-c2ccnc(NCCCNS(=O)(=O)c3ccc(F)cc3)c2)c(-c2cccc(F)c2)n1,6.93% (active)
3,O=C1C(Cl)=C(Nc2ccc(O)cc2)C(=O)N1Cc1ccc(Cl)cc1,11% (inactive)
4,COc1cc(CNC(=O)CCCC/C=C/C(C)C)ccc1OCc1nnc(Nc2ccc([N+](=O)[O-])cc2)o1,71.7% (inactive)
5,O=C(N/N=C/c1ccc(F)cc1)c1ccc(C(F)(F)F)nc1Nc1cccc(C(F)(F)F)c1,1.2% (active)
6,C=C(C)[C@@H]1CC[C@]2(C(=O)NCCNCCN)CC[C@]3(C)[C@H](CC[C@@H]4[C@@]5(C)C/C(=C/c6ccncc6)C(=O)C(C)(C)[C@@H]5CC[C@]43C)[C@@H]12,96% (inactive)
7,O=C(COc1ccc(-c2nc3ccccc3[nH]2)cc1)N=Nc1c(O)[nH]c2ccc(Cl)cc12,41.2% (inactive)
8,C/C(=N/O)c1ccc(F)cc1,16.5% (inactive)
9,COc1ccc(C2=Nc3c/c(=C\c4c(O)[nH]c5ccc(Cl)cc45)ccc3=N2)cc1,-13.9% (active)
